# From PubChem
# HDAC3 inh – inhibitors of human histone deacetylase 3; O15379; recombinant HDAC3, fluorogenic peptide/trypsin coupled, fluorescence; inhibition, % at 8.3 µM; 320,000 compounds, 0.15% hits; AID 2718; in the data active = inhibition above about 26%, passing the limit was not always enough; inconclusive = no clear call, values can overlap the other calls
# Glyco luc inh – blocks N-linked glycosylation in D54 reporter cells; D54 ERlucT glycosylation luciferase reporter, 24 h; percent of 100 nM tunicamycin response; reporter increase, % at 12.5 µM; 360,000 compounds, 0.23% hits; AID 588692;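 active = mean luciferase reporter signal, scaled so untreated is 0 and the glycosylation-blocking control 100, at or above a set limit in every replicate; inconclusive = mean reaches the limit but not every replicate does; inactive = mean below the limit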;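 note: luciferase carries N-glycosylation sites so blocking glycosylation raises the light; 0% = median of neutral control wells and 100% = median of 100 nM tunicamycin wells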
# C-LANA FP – KSHV C-LANA DNA binding inhibition; AID 504423; 340,000 compounds, 0.078% hits; MBP-C-LANA/FAM-LBS DNA binding, fluorescence polarization; inhibition, % at 9 µM;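 active = highest replicate inhibition at or above 60% at 9 µM, even if other replicates fall short; inactive = all replicates below 60% inhibition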;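 note: 0% = neutral control wells and 100% = 4 µM acridine orange control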
# Keap1 Nrf2 FP – Keap1-Nrf2 (human) interaction inhibition; Q14145; 340,000 compounds, 0.15% hits; Keap1 Kelch-Nrf2 peptide fluorescence polarization, 1536-well; AID 504523; inhibition, % at 9.4 µM; in the data active = inhibition above about 12%; inconclusive = no clear call, values can overlap the other calls; inactive = below about 7.3%;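 note: human Keap1 Kelch domain with fluorescein labeled Nrf2 9mer peptide probe; 0% = neutral control wells and 100% = peptide positive control; higher means more block of Keap1 binding to Nrf2 peptide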
# Target sequence (Q14145 whole entry, looked up, the tested form may be a part): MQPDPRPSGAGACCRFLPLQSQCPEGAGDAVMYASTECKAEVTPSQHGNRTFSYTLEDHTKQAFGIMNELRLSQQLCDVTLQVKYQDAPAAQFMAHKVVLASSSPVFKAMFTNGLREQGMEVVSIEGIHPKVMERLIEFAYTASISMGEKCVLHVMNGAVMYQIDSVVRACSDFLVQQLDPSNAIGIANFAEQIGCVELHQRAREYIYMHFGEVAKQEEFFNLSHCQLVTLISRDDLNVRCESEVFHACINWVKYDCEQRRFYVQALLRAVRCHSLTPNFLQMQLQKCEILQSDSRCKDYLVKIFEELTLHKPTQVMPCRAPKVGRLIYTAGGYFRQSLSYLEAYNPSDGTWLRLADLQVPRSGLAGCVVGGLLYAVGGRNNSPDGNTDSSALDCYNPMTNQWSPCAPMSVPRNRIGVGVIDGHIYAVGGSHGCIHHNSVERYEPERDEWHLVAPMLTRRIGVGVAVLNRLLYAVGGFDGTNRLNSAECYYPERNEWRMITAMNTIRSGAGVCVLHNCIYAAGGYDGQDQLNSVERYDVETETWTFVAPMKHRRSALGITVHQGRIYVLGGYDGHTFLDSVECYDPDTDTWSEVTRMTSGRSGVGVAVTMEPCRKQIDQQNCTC
# NSD2 HMT inh – inhibitors of human histone methyltransferase NSD2 | AID 743445 | O96028 | NSD2 peptide methylation, AlphaScreen, 120 min | 310,000 compounds, 0.54% hits | inhibition, % at 12.5 µM; in the data active = inhibition above about 50%
# Casp6 inh – blocks human caspase-6 cleavage activity | P55212 | purified caspase-6, Z-VEID-R110 cleavage fluorescence | inhibition, % at 12.5 µM | 350,000 compounds, 0.53% hits | AID 686996;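 active = mean inhibition across replicates at least about 35%, with every replicate also reaching that limit, limit read from the data; inconclusive = only one of the two criteria met; inactive = neither criterion met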;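 note: 0% = median of neutral control wells and 100% = no fluorescence left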
# * hit, by the source's call; ? = inconclusive; / = no result given; ! = a repeat was not active. A selection: hits, their analogues and other compounds. The true share with any hit is near 1.1%.
SMILES,HDAC3 inh,Glyco luc inh,C-LANA FP,Keap1 Nrf2 FP,NSD2 HMT inh,Casp6 inh
Cc1ccc2[nH]c3c(c2c1)CCCC3NCCO (stereo unspecified),-2,2,2,1,49,44*
O=C(/C=C\c1ccco1)Oc1cccc2cccnc12,-3,-1,2,-2,2,60*
CCOC(=O)/C(=C\c1ccccc1)C(=O)c1cc(C(C)=O)c(Nc2ccccc2)s1,0,35*,-2,-5,4,/
C=CCn1c(SCC(=O)c2ccc(O)c(O)c2)nnc1-c1ccccc1OC,-7,-4,2,-4,/,18
C[C@@H]1CN([C@@H](C)CO)C(=O)c2cc(NS(=O)(=O)c3ccc(F)cc3)ccc2O[C@@H]1CN(C)Cc1ccc2c(c1)OCO2,/,/,/,/,/,-1
CCC[C@@H](CN1CCC[C@H]1CN1C(N)=NC[C@H]1CC(C)C)N1C[C@@H](Cc2ccccc2)N(CCc2ccc(Cl)c(Cl)c2)C1=N,-21,4,-2,-2,/,36*
Cc1ccc(C)c(SCC(=O)NCc2ccco2)c1,1,-1,-1,-1,3,/
O=C(Nc1cc(F)ccc1F)N[C@@H]1CC[C@H](CCNC(=O)c2cnccn2)O[C@H]1CO,/,/,/,/,/,-6
C[C@@H]1CN([C@H](C)CO)S(=O)(=O)c2ccc(-c3cccnc3)cc2O[C@@H]1CN(C)Cc1cncnc1,/,/,/,/,/,-3
COc1c2occc2c(OC)c2c(=O)cc(C)oc12,-1,1,-1,-5,/,2
CCO[C@@H]1OC(C(=O)O)=C[C@H](c2ccc(Br)cc2)[C@H]1CCCO,41*,4,0,-9,/,-2
O=C(CNC(=O)c1ccco1)N=Nc1c(O)n(CCc2ccccc2)c2ccccc12,5,34*,2,-7,5,1
COc1ccc(/C=N/NC(=O)c2cccc(NC(=O)c3ccccc3Cl)c2)cc1,0,34*,-1,1,0,-1
O=C(O)c1cccc(-n2cccc2/C=C2/NC(=O)N(Cc3ccccc3F)C2=O)c1,-20,2,2,0,11,76*
C[C@H](NC(=O)c1nc[nH]c1C(=O)N[C@@H](Cc1ccccc1)C(=O)OCc1ccccc1)C(=O)OC(C)(C)C,31*,0,1,-4,/,0
CCc1ccc(NC(=O)Cn2c(=O)n(CCC(=O)NC3CCN(Cc4ccccc4)CC3)c(=O)c3ccccc32)cc1,-7,38*,1,-2,/,7
COc1cccc(S(=O)(=O)N2C[C@@H]3N[C@H](C2)C3c2ccc(-c3ccccc3C)cc2)c1 (stereo partly specified),/,/,/,/,/,37*!
C[C@H](CO)N1C[C@H](C)[C@H](CN(C)C(=O)NC2CCCCC2)Oc2ccc(NC(=O)Nc3ccccc3)cc2C1=O,/,/,/,/,/,3
CCOc1ccccc1NC(=O)CSc1n[nH]c(N)n1,0,0,0,4,-3,57*
Cc1nc2ncccn2c1-c1csc(Nc2cccc(C(=O)O)c2)n1,-5,1,2,-3,1,1
COc1ccc(S(=O)(=O)Nc2cccc3c2O[C@H](CN(C)C(=O)Nc2ccc(F)cc2)[C@@H](C)CN([C@@H](C)CO)C3=O)cc1,/,/,/,/,/,-1
Nc1ccc(C(=O)N/N=C/c2cn(Cc3ccc(F)cc3)c3ccccc23)cc1,-4,-1,0,4,-1,73*
COc1ccc(C=C2SC(=S)N(CCCC(=O)Nc3ccc(C(=O)O)c(O)c3)C2=O)cc1OC,/,0,/,/,/,26
CCOc1cc2c(C#N)c(N3CCCC3)nc(N)c2c(N)n1,-4,2,0,-1,/,15
CCCN(C)C[C@@H]1Oc2ncc(-c3ccccc3OC)cc2C(=O)N([C@@H](C)CO)C[C@H]1C,/,/,/,/,/,0
SMILES,HDAC3 inh,Glyco luc inh,C-LANA FP,Keap1 Nrf2 FP,NSD2 HMT inh,Casp6 inh
Cc1c(C(=O)OCC(=O)N(CC(C)C)c2c(N)n(Cc3ccccc3)c(=O)[nH]c2=O)oc2ccccc12,/,0,-1,-3,0,46*
Oc1ccc(/C=N/Nc2ccnc3cc(Cl)ccc23)c(O)c1,22,-2,1,-3,3,69*
COc1cccc(C(NC(C)=O)c2nc(-c3ccccc3C)cs2)c1 (stereo unspecified),/,45*,/,/,15,1
Cc1cccc(S(=O)(=O)N2C[C@H]3[C@@H](c4ccccc42)[C@H](CO)N3C(=O)c2ccccc2)c1,/,/,/,/,/,-3
O=C1N/C(=C/c2cccn2-c2ccc(F)cc2)C(=O)N1Cc1ccccc1F,-2,-3,-3,-4,0,/
COc1ccc(NC(=O)Nc2ccc3c(c2)C(=O)N([C@@H](C)CO)C[C@@H](C)[C@@H](CN(C)S(=O)(=O)c2ccccc2)O3)cc1,/,/,/,/,/,-3
COc1ccc(-c2csc(NC(=O)CSCc3c(C)noc3C)n2)cc1OC,-13,-2,0,3,2,60*
C[C@@H]1CN([C@@H](C)CO)C(=O)c2cccc(NC(=O)C3CCOCC3)c2O[C@@H]1CN(C)Cc1ccc(Cl)c(Cl)c1,/,/,/,/,/,-1
CC(=O)N(C1=C(N2CCOCC2)C(=O)c2ccccc2C1=O)c1ccc(C(=O)O)cc1,7,-11,0,-4,48,70*
Cc1ccc2c(CNCc3ccccc3)cc(=O)oc2c1,-5,29*,1,-5,9,0
CCN(CC(=O)Nc1c(F)cccc1F)C(=O)c1ccc2ccccc2n1,-3,-1,0,-3,-1,3
O=C1C(O)=C(O)C(=O)c2ccccc21,3,2,2,-21,/,30
COc1cc(/C=N/Nc2ccc(C(=O)O)cc2)ccc1O,-3,-18,4,-5,/,39*
O=C1CSc2ccc(S(=O)(=O)NCc3ccccc3Cl)cc2N1,3,2,0,-4,1,2
N#Cc1c(N2CCCC2)nc(N)c2c(N)nc(N3CCCC3)cc12,-12,41*,4,-4,/,/
CC(C(=O)N(C)C1CCS(=O)(=O)C1)N1C(=O)/C(=C/c2ccco2)SC1=S (stereo unspecified),3,-1,-2,-6,26,45*
O=C(/C=C(\c1ccccc1)n1cncn1)c1ccccc1,4,5,1,-2,1,3
C=CCNCCCCOc1ccc(Br)cc1C,-3,-5,1,-4,66*,/
O=C(NCC[C@@H]1CC[C@H](NC(=O)c2ccccc2F)[C@@H](CO)O1)c1ccc2c(c1)OCO2,/,/,/,/,/,-6
COC(CNC(=O)c1ccc2c3c(onc13)-c1ccccc1C2=O)OC,7,2,-2,101*,/,50*
CCC(=O)Nc1ccc(C(=O)COC(=O)c2nc3nccc(C)n3n2)cc1,-5,0,1,-1,7,69*
